Screening data from PubChem BioAssay.
PNC inhibitor = perinucleolar compartment assembly inhibition | activity change (PNC), negative = inhibition, % at 10 µM | hit rate 3.1% among 140,000 | PC3M PTB-GFP, PNC prevalence imaging, 16 h; active compounds read low;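 active means readout at or below -70, meaning at least 70% loss of cells showing the perinucleolar compartment, a nuclear body marking cancer cells; inconclusive means readout between -30 and a set limit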;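 further: plate controls were DMSO wells for no effect and camptothecin positive control wells for full effect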
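PC3M cells stably expressing PTB-GFP, 750–1000 cells/well, treated 16 h at 37 °C with compound (23 nl of library stock), in duplicate. After paraformaldehyde fixation and Hoechst stain, imaged at 20x; PNC prevalence scored by image analysis.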
Tau fluor cs = counter-screen for tau fibril formation inhibitors | tau K18 P301L Alexa594 fluorescence, heparin fibrillization | Potency, µM (highest dose often 57.7 µM), inactives show at the highest dose activity change, negative = decrease | hit rate 0.93% among 280,000 | AID 1463; further: potency means the concentration at half of the fitted maximal effect; nearly all actives have a fitted effect of over 55% in size
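Human K18 P301L tau (15 uM unlabeled plus 0.24 uM Alexa 594-labeled, final) in 100 mM sodium acetate pH 7 was mixed with compound and 20 uM heparin and incubated 6 hr at 37 C.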
Tau fibril FP = tau fibrillization inhibition (FP) | P10636 | AID 1468 | Potency, µM (highest dose often 57.7 µM), for the others: top-dose activity, negative = inhibition, hits mostly inhibitors | K18 P301L tau heparin fibrillization, Alexa594 FP, 6 h | hit rate 0.39% among 280,000; further: potency means the concentration at half of the fitted maximal effect; nearly all actives have a fitted effect of over 55% in size
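Steps: dispense K18 P301L tau (15 uM plus 0.24 uM Alexa 594 tracer, final) in pH 7 sodium acetate; add compound; add heparin (20 uM final); incubate 6 hr, 37 C; add ThT (30 uM final); after 1 hr ambient, read FP.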
TexasRed fluor = Texas Red fluorescence interference in TRb-SRC2 counter-screen | TRb/SRC2 Texas Red total fluorescence interference | Potency, µM (top dose mostly 106 µM), without a hit: at the highest dose fluorescence change, negative = quenching | hit rate 0.29% among 280,000 | AID 1479; active means well fitted curve in either direction with a large enough effect; inconclusive means small, poorly fitted or top-dose-only effect; further: potency means the concentration at half of the fitted maximal effect
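Human TRb ligand-binding domain at 0.6 uM with 20 nM Texas Red SRC2 peptide in Tris buffer containing 1 uM T3 and 5% DMSO, incubated with compound 5 h at ambient temperature. Total fluorescence (555/632 nm) calculated as parallel + 2 × perpendicular.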
Tau fibril ThT = tau fibrillization inhibition (ThT binding). P10636. recombinant tau K18 P301L, heparin-induced fibrillization, ThT fluorescence. Potency, µM (titrated, usually from 57.4 µM), inactives show at the highest dose activity, negative = inhibition, most hits filed as inhibitors. hit rate 2.1% among 270,000; further: potency means the concentration at half of the fitted maximal effect; nearly all actives have a fitted effect of over 55% in size
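Fibril formation assay: tau K18 P301L at 15 uM with trace Alexa 594 label, heparin inducer 20 uM, pH 7 sodium acetate buffer, 37 C for 6 hr; endpoint ThT signal.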
TRb SRC2 PPI = TRbeta-SRC2 interaction inhibition; TRbeta-SRC2 peptide binding, fluorescence polarization; receptor liganded with 1 µM T3; Potency, µM (top dose mostly 106 µM), without a hit: at the top dose activity change, negative = inhibition, actives largely listed as inhibitors; hit rate 0.065% among 280,000; P10828;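 further: potency means the concentration at half of the fitted maximal effect; plate controls were bound peptide for no effect and peptide without receptor for full effect; nearly all actives have a fitted effect of over 50% in size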
Target sequence (P10828 whole entry, looked up): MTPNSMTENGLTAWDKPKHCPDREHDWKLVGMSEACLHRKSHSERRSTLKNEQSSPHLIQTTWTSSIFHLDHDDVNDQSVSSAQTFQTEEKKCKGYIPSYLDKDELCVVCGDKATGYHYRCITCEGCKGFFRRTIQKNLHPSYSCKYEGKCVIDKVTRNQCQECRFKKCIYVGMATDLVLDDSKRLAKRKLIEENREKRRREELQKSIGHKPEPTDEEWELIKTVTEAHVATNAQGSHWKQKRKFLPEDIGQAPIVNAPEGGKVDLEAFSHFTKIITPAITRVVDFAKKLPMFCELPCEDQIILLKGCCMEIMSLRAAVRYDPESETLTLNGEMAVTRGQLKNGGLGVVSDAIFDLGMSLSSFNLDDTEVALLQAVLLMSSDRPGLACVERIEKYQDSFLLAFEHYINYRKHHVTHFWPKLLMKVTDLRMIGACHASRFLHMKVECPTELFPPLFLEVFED
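Fluorescence polarization of 20 nM Texas Red SRC2 peptide with 0.6 uM human TRb ligand-binding domain, in Tris buffer with 1uM T3 and 5% DMSO. Incubated 5 hr ambient; normalized to unbound and bound controls.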
Numbers without * were called inactive; [ ] = another dose, or the depositor's remark. Most compounds without a hit are left out; they make up all but 4.6% or so of the library. Unless noted, the call rests on the fitted dose curve; in most records, active means well fitted curve in the direction sought with a large enough effect; inconclusive means small, poorly fitted or top-dose-only effect, or another doubt; inactive means no such curve, though single readings can be large; an effect the other way counts as inactive or inconclusive. Unless noted, on the % scale 0 is the no-effect control and ±100 the full control effect.

What do the screens show for `COc1ccccc1C(=O)Nc1nc2ccc(S(=O)(=O)N3CCCC3)cc2s1`?
Tau fluor cs: 0%; Tau fibril FP: -6%; TexasRed fluor: 0%; Tau fibril ThT: 4%; TRb SRC2 PPI: -5%

Results for COc1ccc(/C=N/n2c(SC)nnc2-c2ccccc2)c(OC)c1OC ?
PNC inhibitor: -125*; Tau fluor cs: 0%; Tau fibril FP: 5%; TexasRed fluor: 1%; Tau fibril ThT: -11%; TRb SRC2 PPI: 9%

Results for O=C(/C=C/c1cccc([N+](=O)[O-])c1)Nn1c(-c2ccccc2F)nc2ccccc2c1=O ?
PNC inhibitor: -118*; Tau fluor cs: -14%; Tau fibril FP: 13%; TexasRed fluor: -5%; Tau fibril ThT: -5%; TRb SRC2 PPI: 2%

How did Cc1ccc(-n2sc3ccccc3c2=O)cc1S(=O)(=O)N1CCCCC1 do in these assays?
PNC inhibitor: inconclusive; Tau fluor cs: -19%; Tau fibril FP: 32µM*; TexasRed fluor: -3%; Tau fibril ThT: 16µM*; TRb SRC2 PPI: 0%

Results for Nn1c(SC/C=C/c2ccccc2)nnc1-c1ccncc1 ?
PNC inhibitor: -1; Tau fluor cs: -3%; Tau fibril FP: 0%; TexasRed fluor: -3%; Tau fibril ThT: -15%; TRb SRC2 PPI: -10%

How did Cc1ccc(-c2onc(C)c2C)cc1S(=O)(=O)N1CCCCC1 do in these assays?
Tau fluor cs: -19%; Tau fibril FP: 6%; TexasRed fluor: -2%; Tau fibril ThT: -8%; TRb SRC2 PPI: 2%

What do the screens show for `COc1ccc(-c2noc(CNC(=O)c3ccc(OC)cc3OC)n2)cc1`?
Tau fluor cs: -21%; Tau fibril FP: -11%; TexasRed fluor: 7%; Tau fibril ThT: inconclusive; TRb SRC2 PPI: -5%

How did CCN(CC)S(=O)(=O)c1nnc(NC(=O)COc2cccc(C)c2)s1 do in these assays?
Tau fluor cs: 4%; Tau fibril FP: 8%; TexasRed fluor: 3.2µM*[quencher]; Tau fibril ThT: inconclusive; TRb SRC2 PPI: -10%

What do the screens show for `Cc1cc(C)n(-c2cc(C(C)(C)C)nc3c(-c4ccccc4)cnn23)n1`?
Tau fluor cs: -11%; Tau fibril FP: 5%; TexasRed fluor: 4%; Tau fibril ThT: -8%; TRb SRC2 PPI: -2%

What do the screens show for `CC(=O)c1cc2c(cc1NC(=O)CN1CCN(c3cccc(C(F)(F)F)c3)CC1)OCO2`?
PNC inhibitor: -100*; Tau fluor cs: -10%; Tau fibril FP: -11%; TexasRed fluor: -6%; Tau fibril ThT: 2%; TRb SRC2 PPI: 2%

Results for CCN(CC)S(=O)(=O)c1ccc(F)c(C(=O)NCCCN2CCOCC2)c1 ?
PNC inhibitor: -117*; Tau fluor cs: 5%; Tau fibril FP: 0%; TexasRed fluor: 0%; Tau fibril ThT: -3%; TRb SRC2 PPI: 0%

What do the screens show for `O=C1c2ccccc2C(Cc2ccncc2)(Cc2ccncc2)c2ccccc21`?
Tau fluor cs: -4%; Tau fibril FP: 4%; TexasRed fluor: -2%; Tau fibril ThT: -8%; TRb SRC2 PPI: 0%

How did O=C(O)COc1ccccc1/C=N/NC(=O)CSc1nnc(SCc2ccc(Cl)cc2)s1 do in these assays?
Tau fluor cs: -10%; Tau fibril FP: 1%; TexasRed fluor: -2%; TRb SRC2 PPI: 1%

What do the screens show for `CC1CC(C)CN(C(=O)CCc2ccccc2)C1` (stereo not given)?
Tau fluor cs: -3%; Tau fibril FP: 1%; TexasRed fluor: 0%; Tau fibril ThT: -4%; TRb SRC2 PPI: 5%

What do the screens show for `Cc1noc(C)c1CSc1ccc2ccccc2n1`?
PNC inhibitor: -119*; Tau fluor cs: -10%; Tau fibril FP: 1%; TexasRed fluor: -2%; Tau fibril ThT: -9%; TRb SRC2 PPI: -1%
